Experimental findings from PubChem BioAssay are described below.

Test [1] in a line: viability loss with induced miR-34 in A549 – imaging, A549 dox-inducible miR-34, nuclei and caspase counts, primary screen (AID 1347080;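 active means compounds whose cell count with miR-34 switched on is under 0.7 times the count with it off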). The settings on record: A549 miR-34 inducible, Hoechst nuclei count, 48 h.
Test [2] in a line: compounds altering circadian rhythm period length – cell-based, LOPAC library, luminescence reporter (AID 2774).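 Further: values are relative to mean of DMSO wells on each plate.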 The note with it: circadian reporter cells, at 7 µM, actives lie on both sides.
In test [3] the test system is Hepatitis C virus NS3 helicase. Nature of the test: blockers of NS3h binding to ssDNA – biochemical, fluorescence polarization, LOPAC1280 library, primary screen (AID 687035; in the data active means inhibition above about 37%). The note with it: Purified HCV NS3 helicase, Cy5-dT15 ssDNA binding fluorescence polarization; stronger effect = higher value; concentration not given here. (In general: Polarisation of emitted light reports the rotation of a fluorescent probe.)

Test [4] is described as follows: compounds altering Cy5-DNA-NS3h complex signal – biochemical, LOPAC1280, artefact control for HCV NS3 helicase inhibitor project (AID 687037). The settings on record: Cy5-DNA-NS3h complex fluorescence interference counterscreen. (In general: The purpose of a counterscreen is to sort out artefacts and off-target activity.)
The nature of test [5]: blockers of cellular phospholipid synthesis – cell-based, LOPAC library, screen 4, primary screen (AID 1347384). The settings on record: animal cells, phospholipid biosynthesis inhibition screen; at 10 µM.
Test [6] is described as follows: galactose survival enhancers in mitochondrial complex I cybrids – cell-based, galactose medium, ATP luminescence, primary screen (AID 1645843;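 active means z-score of at least 1.8 in each of two replicates, scored against plate mean and spread of sample wells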;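 further: positive z means more ATP and so rescue of galactose-driven cybrid death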). The note with it: complex I mutant cybrid cells, 72 h, stronger effect = higher value.
Test [7] can be described thus: compounds altering viability of human ES cells (AID 493140).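 Further: cells exposed to compounds for four days before counting.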 The note with it: human embryonic stem cell survival screen; stronger effect = higher value.
A short description of test [8]: chitosan synthesis blockers in C. neoformans – flow cytometry, Cibacron Brilliant Red staining (AID 1347148).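 Further: compound exposure lasted three days at 37 degrees C.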 The note with it: Cryptococcus neoformans chitosan, stronger effect = lower value; at 10 µM unless noted.
Test [9] is described as follows: MELAS cybrid and Rieske KO viability enhancers – cell-based, MELAS cybrids, Rieske KO mouse fibroblasts, CellTiter-Glo, primary screen (AID 1508586;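 active means mean z-score across replicates of 1.96 or higher in either the MELAS or the Rieske mutant cell line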;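 further: z relative to plate mean and SD of compound and empty wells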). The note with it: low glucose. A general note: Cellular ATP, detected with luciferase, serves as a proxy for viable cell number.
[10] abbreviates: measured here: relative caspase fold change +Dox/-Dox.
Where [11] appears, read: measured here: total cells with miR-34 induction, stronger effect = lower value.
The mark [12] stands for this setting: measured here: total cells without miR-34 induction.

Where “and” joins values, the source holds several entries; their conditions need not be identical. Equal values may be shown once. Calls of active or inactive are those of the source. Unless noted, how the calls were made is not given here.

Broadly, the inhibition is the relative decrease from the control value, in per cent.

On to `C[C@]12CCC3c4ccc(OC(=O)N(CCCl)CCCl)cc4CCC3C1CC[C@@H]2O` (some centres undefined), for which the fold change was 1.19 (inactive) in [1] (stronger effect = lower value) and 0.867 in test [1] (setting [10]). The cell count in test [1] (setting [11]) was 2030; in test [1] (setting [12]), 1700.

As for `CCCCC/C=C\C/C=C\C/C=C\C/C=C\CCCC(=O)N[C@@H](C)C(=O)O`, the fold change is 0.941 (inactive) in [1] (stronger effect = lower value, cell number ratio, induced over uninduced) and 1.84 in test [1] (setting [10]). Moreover, the cell count in test [1] (setting [11]) came out at 5770; in [1] (setting [12]), 6140.

Regarding `NC(CP(=O)(O)O)C(=O)O` (centres undefined), in [2], the period change is -0.025 h (inactive). Further, the inhibition in test [3] was -2% (inactive). Further, in test [4], the fluorescence ratio (interference) was 1 (inactive). Moreover, the fold change in test [1] (stronger effect = lower value) was 1.01 (inactive); in test [1] (setting [10]), 2.04. For the same molecule, the cell count came to 10500 in test [1] (setting [11]) and 10400 in test [1] (setting [12]). The molecule was classed as inactive in [5]. Moreover, the z-score in [6] is 0.29 (inactive).

For the molecule `O=C(NC1CN2CCC1CC2)c1cc2ccoc2cn1` (centres undefined), the fold change in test [1] (stronger effect = lower value) is 0.991 (inactive); in [1] (setting [10]) it was 1.41. Further, the cell count in test [1] (setting [11]) was determined as 10200; in test [1] (setting [12]) it was 10300. The call in [5] was inactive. In addition, the z-score in [6] is 0.38 (inactive).

With `CCCCCCCCCCCCCCCCOC[C@@H](COP(=O)([O-])OCC[N+](C)(C)C)OC(C)=O`, the survival in test [7] is 78.6 (inactive). Moreover, the fold change was 0.883 (inactive) in test [1] (stronger effect = lower value) and 0.996 in [1] (setting [10]). For the same molecule, the cell count in test [1] (setting [11]) worked out at 4960; in test [1] (setting [12]), 5620. For the same molecule, the fold fluorescence in test [8] is 4.51 (inactive) and 4.92 (inactive).

Take `CCCCC/C=C\C/C=C\CCCCCCCC(=O)NCCO`: the survival in test [7] was 162 (inactive). Further, the fold change in test [1] (stronger effect = lower value) is 1.09 (inactive) and 1.06 (inactive); in [1] (setting [10]), 1.07 and 1.16. Also, the cell count in test [1] (setting [11]) was 5710 and 5830; in test [1] (setting [12]), 5220 and 5490. Also, the fold fluorescence in [8] is 4.78 (inactive).

In the case of `CCCCC[C@@H](/C=C/C=C\CCCCCCCC(=O)O)OO`, the survival in [7] is 94.8 (inactive). Further, the fold change in test [1] (stronger effect = lower value) was 0.981 (inactive); in [1] (setting [10]) it was 1.1. Besides, the cell count was found to be 5710 in test [1] (setting [11]) and 5820 in [1] (setting [12]). The fold fluorescence in [8] was 6.27 [at 1 µM] (inactive).

Regarding `CCCCC/C=C\C/C=C\C/C=C\C=C\[C@H](CCCC(=O)O)OO`, the survival in [7] is 114 (inactive). Also, the fold change in [1] (stronger effect = lower value) was 0.99 (inactive); in test [1] (setting [10]) it was 1.08. Further, the cell count in [1] (setting [11]) is 5950; in test [1] (setting [12]) it was 6010. For the same molecule, the fold fluorescence in test [8] was 5.34 [at 1 µM] (inactive).

With `NC1CC1c1ccccc1` (centres undefined), the period change in [2] is 0.03 h (inactive). The inhibition in test [3] is -1% (inactive). Moreover, in [4], the fluorescence ratio (interference) is 1 (inactive). The fold change in test [1] (stronger effect = lower value) is 0.977 (inactive) and 0.888 (inactive); in test [1] (setting [10]) it was 1.3 and 1.48. Besides, the cell count in test [1] (setting [11]) is 10200 and 8220; in test [1] (setting [12]) it was 10400 and 9270. For the same molecule, in [5], the result was inactive. For the same molecule, the z-score in test [9] (MELAS cybrid survival, CellTiter-Glo 48 h, stronger effect = higher value) was -0.158 (inactive); in test [9] (Rieske KO mouse fibroblast survival, CellTiter-Glo 72 h), -0.299; in [6], 0.355 (inactive).

Regarding `C=CCN1C[C@@H](C)N([C@H](c2ccc(C(=O)N(CC)CC)cc2)c2cccc(OC)c2)C[C@@H]1C`, in [2], the period change is 0 h (inactive). Moreover, in [3], the inhibition is -3% (inactive). Besides, the fluorescence ratio (interference) in [4] was 1 (inactive). The fold change in test [1] (stronger effect = lower value) is 1.1 (inactive); in test [1] (setting [10]) it was 1.18. In addition, the cell count is 8780 in test [1] (setting [11]) and 7950 in [1] (setting [12]). For the same molecule, the outcome in test [5] was inactive. For the same molecule, the z-score in test [6] is -0.39 (inactive).

Turning to `CCCCC/C=C\C=C\[C@H](CCCCCCCC(=O)O)OO`, in test [7], the survival is 87.6 (inactive). Also, the fold change in test [1] (stronger effect = lower value) was 0.93 (inactive); in [1] (setting [10]) it was 1.23. In addition, the cell count stood at 5880 in [1] (setting [11]) and 6320 in [1] (setting [12]). Also, the fold fluorescence in [8] was 5.11 [at 1 µM] (inactive).

Consider `CCCCC/C=C\C/C=C\C/C=C\CCCCCCC(=O)NCCO`, for which, in [7], the survival is 87.2 (inactive). Moreover, the fold change in [1] (stronger effect = lower value) was 0.972 (inactive) and 1.13 (inactive); in [1] (setting [10]), 1.55 and 0.675. In addition, the cell count is 5830 and 6550 in [1] (setting [11]); 5990 and 5800 in test [1] (setting [12]). The fold fluorescence in test [8] is 5.22 (inactive).

Take `Clc1ccc(C2CC3CCC2N3)cn1` (centres undefined): the fold change was 0.945 (inactive) in [1] (stronger effect = lower value) and 1.19 in test [1] (setting [10]). The cell count in [1] (setting [11]) stood at 6010; in [1] (setting [12]) it was 6360. The fold fluorescence in test [8] is 4.32 [at 239.6 µM] (inactive).

As for `CCCCC/C=C\C/C=C\C/C=C\C/C=C\CCCC(=O)NCc1ccc(O)c(OC)c1`, the fold change in test [1] (stronger effect = lower value) is 0.841 (inactive) and 1 (inactive); in [1] (setting [10]), 1.08 and 0.996. The cell count is 2750 and 5480 in test [1] (setting [11]); 3270 and 5460 in test [1] (setting [12]). Also, in test [8], the fold fluorescence was 5.97 [at 113.7 µM] (inactive).

Take `CC(C)(C)OC(=O)NC1[C@H]2CNC[C@@H]12` (some centres undefined): the fold change in test [1] (stronger effect = lower value) is 1.05 (inactive); in test [1] (setting [10]), 1.39. Moreover, the cell count is 11400 in test [1] (setting [11]) and 10800 in test [1] (setting [12]). Besides, the molecule was called inactive in test [5]. Further, in [6], the z-score was 0.37 (inactive).

Consider `CCCCC[C@@H](/C=C/C=C\C/C=C\C/C=C\CCCC(=O)O)OO`, for which the survival in [7] is 120 (inactive). The fold change in [1] (stronger effect = lower value) was 0.973 (inactive); in test [1] (setting [10]), 0.92. Moreover, the cell count worked out at 5790 in test [1] (setting [11]) and 5950 in test [1] (setting [12]). Besides, in test [8], the fold fluorescence is 5.13 [at 1 µM] (inactive).

In the case of `c1ccc2cc(CC3=NCCN3)ccc2c1`, the period change in [2] was 0.04 h (inactive). Further, in test [3], the inhibition was -3% (inactive). In addition, the fluorescence ratio (interference) in [4] was 1 (inactive). Besides, the fold change in test [1] (stronger effect = lower value) was 1.06 (inactive); in test [1] (setting [10]), 1.69. Moreover, the figures for the cell count in [1] (setting [11]) and in test [1] (setting [12]) were 11100 and 10500, respectively. Also, the result in test [5] was inactive. Further, the z-score in [6] is 0.28 (inactive).

With `CC(N)c1cccc(Cl)c1Cl` (centres undefined), the period change in test [2] is 0.03 h (inactive). The inhibition in [3] was -2% (inactive). Also, in test [4], the fluorescence ratio (interference) was 1 (inactive). For the same molecule, the fold change was 1.05 (inactive) in test [1] (stronger effect = lower value) and 0.961 in [1] (setting [10]). Further, the cell count in [1] (setting [11]) was found to be 10200; in test [1] (setting [12]), 9670. Moreover, the result in test [5] was inactive. The z-score in test [6] is 0.12 (inactive).

For `N[C@@]1(C(=O)O)CC[C@@H](C(=O)O)C1`, the period change in test [2] is -0.105 h (inactive). In addition, the inhibition in [3] was -5% (inactive). For the same molecule, the fluorescence ratio (interference) in test [4] is 1 (inactive). The values for the fold change in [1] (stronger effect = lower value) and in [1] (setting [10]) were 1.04 (inactive) and 2.1, respectively. Also, the cell count turned out to be 10500 in [1] (setting [11]) and 10000 in [1] (setting [12]). Besides, the molecule was called inactive in test [5]. Also, the z-score in test [6] is 0.225 (inactive).

As to `N#CC(C#N)=Cc1ccc(O)cc1`, in test [7], the survival was 59.8 (inactive). The fold change is 1.08 (inactive) in test [1] (stronger effect = lower value) and 1.22 in [1] (setting [10]). Moreover, the cell count in [1] (setting [11]) is 5450; in test [1] (setting [12]) it was 5070. Also, the fold fluorescence in test [8] is 5.71 [at 293.8 µM] (inactive).
